Pf Dd2 growth = Plasmodium falciparum Dd2 growth inhibition. Potency, µM (highest dose often 28.9 µM), hits mostly inhibitors. 120,000 compounds, 4.3% hits. P. falciparum Dd2 growth, SYBR Green, 72 h; active = well fitted inhibition curve with a large enough effect; note: nearly all actives have a fitted effect of over 65% in size
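Readout: SYBR Green fluorescence, 485 nm excitation, 535 nm emission, after ~16 h lysis at 37C. Before that, Dd2-infected red cells (2.5% hematocrit) grew 72 h with compound, 29 uM top final concentration.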
Of the large screens only hits and unclear results are named; the others gave an inactive call. The full list was thinned out, with hits kept by preference.

Cc1noc(C)c1S(=O)(=O)N1CCCN(Cc2ccncc2)C(c2ccccc2)CC(=O)NCC1 (stereo not given)	Pf Dd2 growth 1.12µM
O=C(NCc1ccc(F)cc1)C1c2ccccc2C(=O)N(Cc2ccccc2)C12CCCC2 (stereo not given)	none
COCCCNc1ncnc2c1CN(C1CCNC1)C(=O)CN2C (stereo not given)	none
Cc1ccccc1NC(=O)c1c(NC(=O)C(F)(F)F)sc2c1CCCCC2	Pf Dd2 growth 10µM
C[S+](=O)([O-])CCn1ncc2cc(OCc3cccc(-c4cncnc4)c3)ccc21	none
COc1ccc2[nH]c3c(c2c1)CCN(C)C31CCN(C(=O)c2ccsc2)CC1	none
CCOC(=O)c1ccccc1NC(=O)Cn1c(=O)n(-c2ccc(CC)cc2)c(=O)c2c(C)c(C(=O)N(C)C)sc21	none
C[C@@H](NC(=O)c1cccnc1)c1onc(-c2ccc(F)cc2)c1C(=O)O	none
Cc1n[nH]c(C)c1CNC(=O)C1CCN(c2cn[nH]c(=O)c2)C1 (stereo not given)	none
Cc1[nH]cnc1CN1CCNc2cc(Nc3ccccc3)ncc2C1	none
CCN(CC)S(=O)(=O)c1ccc(OC)c(NC(=O)c2sc3ccccc3c2Cl)c1	none
CC(C)N1C[C@H](C(=O)N2CCC(Cc3ccccc3)CC2)[C@H](C(=O)O)C1	none
Cc1cc(C)n(CC(=O)N2CCC(c3nc(CCOc4ccc(F)cc4)no3)C2)n1 (stereo not given)	none
CN1CCN(c2nc3c(S(=O)(=O)c4ccccc4)nnn3c3ccsc23)CC1	none
COc1ccccc1CN1COc2ccc3c(oc(=O)c4ccccc43)c2C1	Pf Dd2 growth 0.56µM
CCOc1ccc(NC(=O)C(CC)n2c(=O)c(-c3ccccc3NC(C)=O)nc3ccccc32)cc1 (stereo not given)	none
COc1cc(Nc2nc(SCc3cccc(Cl)c3)nc3ccccc23)cc(OC)c1	Pf Dd2 growth 10µM
Cc1ccc2oc(-c3ccc(C)c(NC(=O)c4ccc(N5CCC(C)CC5)c([N+](=O)[O-])c4)c3)nc2c1	none
CN(C)C(=O)c1ccc(OC2CCN(C(=O)C3CC3)CC2)nc1	none
CNC(=O)c1c(NC(=O)Cc2coc3ccc(OC)cc23)sc2c1CCCC2	none
CCN1c2cc(C(=O)NCc3ccc(Cl)cc3)ccc2C(=O)N2CCCCC21 (stereo not given)	Pf Dd2 growth 8.9µM
CC(C)c1ccc(CC(=O)N2CCCc3ncc(C(=O)NCC(C)(C)CO)cc32)cc1	none
CN1CC(=O)N(C2CCCNC2)Cc2c(NCC(C)(C)C)ncnc21 (stereo not given)	none
CN1CCN(C(=O)c2cnn(-c3ccccc3)c2C2CCN(C(=O)OC(C)(C)C)CC2)CC1	none
CC(C)N1CCN(C(=O)CCC[C@@H]2[C@H]3CCCN4CCC[C@@H](CN2C(=O)c2cccnc2)[C@@H]34)CC1	none
O=C(NCCc1ccccc1)c1ccc(CSc2nc3cccnc3n2Cc2ccc(F)cc2)cc1	Pf Dd2 growth 8.9µM
CO[C@H]1C(=O)N(C2CCN(C(=O)c3cc(C)nn3C)CC2)[C@H]1c1ccncc1	none
CCOc1ccc(C2c3[nH]c4ccccc4c3CCN2C(=O)CSCc2ccc(F)cc2)cc1 (stereo not given)	Pf Dd2 growth 11.2µM
COc1ccc(NC(=O)N2CCC(c3noc(-c4cccnc4)n3)C2)cc1 (stereo not given)	none
CCn1c2ccccc2c2cc(CN3CCN(Cc4ccccc4F)CC3)ccc21	none
CC(NC(=O)c1ccc(OC2CCN(S(=O)(=O)N(C)C)CC2)cc1)c1ccc(F)cc1 (stereo not given)	none
COc1cccc(-c2ccccc2NC(=O)C2CCN(Cc3cc(OC)ccc3O)CC2)c1	Pf Dd2 growth 2.2µM
COC(=O)c1ccc(Cn2nnc3c(=O)[nH]c(C4CCCN(S(=O)(=O)c5ccccc5)C4)nc32)cc1 (stereo not given)	none
Cc1cc(CN2CCC3(CC2)CN(c2ncccn2)CC3CO)n(C)n1 (stereo not given)	none
O=C(c1ccncc1)N1CCCC(COc2ccccc2C(=O)N2CCOCC2)C1 (stereo not given)	none
O=C(NC1CCN(c2cc(-c3cccs3)[nH]n2)CC1)c1cccc(Cl)c1	none
CC(C)CC(=O)NCCC1CCN(C(=O)Nc2ccc(F)cc2F)CC1	none
O=C(Nc1ccc2ncnc(N3CCCCC3)c2c1)c1ccsc1	none
COc1ccccc1N1CCN(C(=O)c2cnn(-c3cccc(Cl)c3)c2C2CCN(C(=O)OC(C)(C)C)CC2)CC1	Pf Dd2 growth 7.9µM
CC1(C(=O)NC2CCOCC2)CN(Cc2ccccc2)Cc2ccc(Nc3ccccc3)nc21 (stereo not given)	none
COc1ccc(OC)c(NC(=O)N2CCC(OC3CCN(S(C)(=O)=O)CC3)CC2)c1	none
CSCc1noc(CNC(=O)c2cn(CCN)nn2)n1	none
CCC1(N2CCN(C(=O)c3ccc(Cl)s3)CC2)CCN(S(C)(=O)=O)C1 (stereo not given)	none
CCC1CCCCN1CCNC(=O)c1cc2c(s1)CN(C1CCCC1)C2 (stereo not given)	Pf Dd2 growth 6.3µM
COc1ccc(CN2C(=O)c3oc4ccccc4c(=O)c3C2c2ccc(O)cc2)cc1 (stereo not given)	none
CCOc1ccc(NC(=O)Cn2cc(C(=O)c3ccco3)c3ccccc32)cc1	none
CCc1ccc(CN2CCC3(CCC(=O)N(Cc4cnc(C)cn4)C3)CC2)o1	none
Cc1cc(C)n(CC(=O)N2CC(F)(F)C[C@H]2c2nc(C3CC3)no2)n1	none
O=C(Cn1c2ncccc2c(=O)n1-c1ccccc1)NCc1ccccc1	none
COc1ccc(Cl)cc1NC(=O)c1cnc(SC)nc1-c1ccccc1	none
Cn1cc(S(=O)(=O)c2cccc(Cl)c2)c(=O)c2cc(F)c(N3CCN(c4ccccc4)CC3)cc21	none
COC(=O)c1ccc2nc(CO[C@H]3CN(Cc4cnn(C)c4)C[C@H]3F)[nH]c2c1	none
CCOc1ccc(S(=O)(=O)c2cn(CC)c3ccc(F)cc3c2=O)cc1	none
O=C(C1CCCC1)N1CC2(CCNC2)OCc2ccccc21 (stereo not given)	none
CN(Cc1ccc(F)cc1)Cc1ccc(OC(F)(F)F)cc1	none
Cc1ccc(NC(=O)Nc2cc3c(cc2N2CCCCC2)n(C)c(=O)n3C)cc1Cl	none
Cn1cnc(S(=O)(=O)N2CCCC(C(=O)NC3CCCC3)CCNC(=O)CC2)c1 (stereo not given)	none
CCOc1ccccc1NC(=O)Cn1c(N2CCOCC2)nc(COC)cc1=O	none
CCn1c(=O)n(CC)c2cc(N3CCCCC3)c(NC(=O)Nc3cc(C)cc(C)c3)cc21	Pf Dd2 growth 10µM
O=C(NCCc1ccccn1)c1cccnc1OC1CCNCC1	none
CCc1ccc2oc(-c3cccc(NC(=O)c4ccc(N5CCC(C)CC5)c([N+](=O)[O-])c4)c3)nc2c1	Pf Dd2 growth 7.94µM
CCOc1ccccc1C1NC(=O)N(CC(=O)Nc2cc(F)ccc2F)C2=C1C(=O)OC2 (stereo not given)	none
COc1cccc([C@H]2CN(C(=O)c3c(C)nn4c(C)cc(C)nc34)C[C@@H]2N)c1	none
COc1ccc(C(=O)N2CCn3c(nn(-c4ccc(F)cc4F)c3=O)C2)cc1	none
CC(C)Cc1cc(C(=O)N[C@H](C2CCNCC2)C2CC(O)C2)nc(N)n1 (stereo not given in full)	none
Clc1ccccc1C1Cn2cnc(-c3nc(-c4ccncc4)no3)c2CO1 (stereo not given)	Pf Dd2 growth 5.6µM
COc1cccc(N2C(=O)NC(=NC3CCCCC3)C23CCN([S+](=O)([O-])c2cccs2)CC3)c1	none
Cc1ccc(-n2cccn2)c(-c2nccn2-c2ccc(C(N)=O)cc2)c1	none
CN1CC(=O)N(c2ccc(Cl)cc2)Cc2c(NCc3ccc(F)cc3)ncnc21	Pf Dd2 growth 7.94µM
Cc1ccc(-c2ccccc2CN)c(C)c1	Pf Dd2 growth 5.01µM
OCc1n[nH]c2c1CN(Cc1cccc(OCC(O)CN3CCOCC3)c1)CC2 (stereo not given)	none

High-throughput results as filed in PubChem.
